Compounds with a hit are over-represented: about 7.4% of the library has one in this group of screens.
KinaseGlo FLuc = Kinase-Glo luciferase inhibition (counter-screen) | Q27757 | Kinase-Glo luciferase, ATP luminescence, 8 min | Potency, µM (doses to about 38.3 µM), for the others: at the highest dose activity change, negative = inhibition, usual class: inhibitors | hit rate 0.28% among 200,000; further: on the % scale 0 is the no-effect control and ±100 the full control effect; nearly all actives have a fitted effect of over 60% in size
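Light output from Kinase-Glo luciferase with luciferin and 10 uM ATP in 50 mM imidazole pH 7.2, KCl, MgCl2, Tween 20, BSA; compound pin-delivered, 8-min ambient incubation, then luminescence read.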
ELG1 genotoxic = inducers of genotoxicity in HEK293T ELG1-luciferase cells; hit rate 1.3% among 330,000; Potency, µM (highest dose often 46 µM), without a hit: top-dose activity change, positive = activation, hits mostly activators; AID 504466; HEK293T ELG1-luciferase reporter, luminescence, 16 h; further: % of control where 0% means no effect; nearly all actives have a fitted effect of over 60% in size
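Quantitative HTS format in 1536-well plates. HEK293T ELG1-luciferase reporter cells receive test compound and are incubated 16 hr at 37 °C, 5% CO2; ONE-Glo added, 30 min room temperature, then luminescence read.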
NPC1 promoter act = activates the NPC1 promoter | Huh7 NPC1 promoter luciferase reporter, 24 h | hit rate 2.4% among 320,000 | Potency, µM (top dose mostly 9.22 µM), without a hit: top-dose activation, usual class: activators | AID 485313; further: % of control where 0% means no effect; nearly all actives have a fitted effect of over 60% in size
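Luminescence from an NPC1 promoter-driven luciferase reporter in stably transfected Huh7 cells was measured after 24 h compound treatment at 37 °C, followed by 10 min ambient incubation with luciferase detection reagent.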
SMN2 splice enh = SMN2 splice variant enhancement; HEK293 SMN2-luciferase splicing reporter, luminescence, 30-36 h; Potency, µM (titrated, usually from 46.1 µM), inactives show at the highest dose activity change, positive = activation, usual class: activators; hit rate 2.8% among 210,000; AID 1458; further: % of control where 0% means no effect; nearly all actives have a fitted effect of over 55% in size
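HEK293 cells carry an SMN2 minigene-luciferase reporter in which exon 7 inclusion puts luciferase in frame. Cells were seeded at 2000 cells/well, attached for 10-12 hours, then exposed to compounds for 30-36 hours at 37C before ONE-Glo luminescence.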
Rab9 prom act = activates the Rab9 promoter; Huh7 Rab9 promoter-luciferase reporter, luminescence, 24 h; Potency, µM (doses to about 9.22 µM), without a hit: top-dose activation, negative = inhibition, most hits filed as activators; hit rate 2.8% among 320,000; further: % of control where 0% means no effect; nearly all actives have a fitted effect of over 60% in size
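Steps: seed 1500 Huh7 Rab9-luc cells per well, rest 2 h at 37 °C; add compound in DMSO; incubate 24 h; add luciferase reagent, 10 min ambient; read luminescence.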
FLuc modulator = firefly luciferase modulation, counter-screen for miR-21 project. P08659. purified FLuc, Km substrates, luminescence inhibition. hit rate 6.9% among 360,000. AID 588342. Potency, µM (doses to about 57.5 µM), without a hit: top-dose activity change, negative = inhibition, hits mostly inhibitors;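 further: plate controls were vehicle for no effect and reference inhibitor for full effect; nearly all actives have a fitted effect of over 55% in size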
Target sequence (P08659 whole entry, looked up): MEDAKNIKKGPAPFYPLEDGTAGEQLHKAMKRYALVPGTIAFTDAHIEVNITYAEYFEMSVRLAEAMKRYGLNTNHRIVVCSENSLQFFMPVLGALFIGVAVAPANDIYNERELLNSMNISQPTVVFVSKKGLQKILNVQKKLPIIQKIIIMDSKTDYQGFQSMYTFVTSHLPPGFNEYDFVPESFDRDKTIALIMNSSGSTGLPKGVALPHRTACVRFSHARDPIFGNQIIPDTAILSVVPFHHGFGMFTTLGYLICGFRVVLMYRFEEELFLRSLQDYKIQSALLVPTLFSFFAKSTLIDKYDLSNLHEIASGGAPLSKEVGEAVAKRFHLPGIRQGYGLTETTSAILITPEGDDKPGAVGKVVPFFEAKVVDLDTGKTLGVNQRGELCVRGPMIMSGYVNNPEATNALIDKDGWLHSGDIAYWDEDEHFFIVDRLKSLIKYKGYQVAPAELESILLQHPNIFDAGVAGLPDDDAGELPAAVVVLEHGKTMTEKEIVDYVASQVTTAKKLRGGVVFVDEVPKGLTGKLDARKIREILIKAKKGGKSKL
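Purified P. pyralis luciferase, 10 nM final, with Km-level 10 uM D-luciferin and 10 uM ATP in 50 mM Tris acetate pH 7.5, 10 mM Mg acetate, 0.01% Tween-20, 0.05% BSA; 6-point qHTS titration about 60 µM downward; luminescence read.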
The depositor's hits bear a star; [ ] = remark or other dose. The call rests on the fitted dose curve; in most records, active means well fitted curve in the direction sought with a large enough effect; inconclusive means small, poorly fitted or top-dose-only effect, or another doubt; inactive means no such curve, though single readings can be large; an effect the other way counts as inactive or inconclusive. Potency means the concentration at half of the fitted maximal effect.

C/C(=N/NC(=O)c1ccoc1C)c1cccc(NC(=O)C(F)(F)F)c1 was read as KinaseGlo FLuc -5%, ELG1 genotoxic inconclusive, NPC1 promoter act 15%, SMN2 splice enh 18%, Rab9 prom act 28% and FLuc modulator inconclusive.
For O=C(Nc1ccccc1Cl)c1cc2ccccc2o/c1=N\O the results were ELG1 genotoxic 16µM*, NPC1 promoter act 3.2µM*, Rab9 prom act 2.5µM* and FLuc modulator 2.1µM*.
For CC(=O)Nc1cccc(NC(=O)COc2ccc3c(c2)OCO3)c1 the results were ELG1 genotoxic 9%, NPC1 promoter act 5%, Rab9 prom act 28% and FLuc modulator 9.5µM*.
Screening CC1(C)C[C@](C)(C(=O)c2ccccc2)C=C1c1ccccc1 returned KinaseGlo FLuc 1% and SMN2 splice enh -5%.
COc1ccc(CC(=O)Nc2cccc(-c3nnc(-c4ccc(C)cc4)o3)c2)cc1OC was read as KinaseGlo FLuc -2%, ELG1 genotoxic -18%, NPC1 promoter act -2%, SMN2 splice enh -132%, Rab9 prom act -5% and FLuc modulator 3µM*.
For Cc1cccc(-n2cc(CNCCc3nc(C)cc(C)n3)c(-c3cccc(F)c3)n2)c1 the results were ELG1 genotoxic -6%, NPC1 promoter act -7%, Rab9 prom act -5% and FLuc modulator 15µM*.
Screening Cc1ccc(N=C2NC(=O)/C(=C\c3ccco3)S2)cc1 returned KinaseGlo FLuc -3%, ELG1 genotoxic inconclusive, NPC1 promoter act inconclusive, SMN2 splice enh 16%, Rab9 prom act inconclusive and FLuc modulator 17µM*.
For NC(=O)Nc1ccccc1C(=O)Nc1ccc2ccccc2c1 the results were ELG1 genotoxic 0%, NPC1 promoter act 3%, Rab9 prom act 20% and FLuc modulator -14%.
For COC(=O)N1[C@H](C)C=C[C@]1(Cc1ccccc1)C(=O)NCc1ccccn1 the results were KinaseGlo FLuc -9% and SMN2 splice enh -21%.
COc1ccc(/C=C/C(=O)NC(=S)Nc2ccccn2)cc1 was read as ELG1 genotoxic inconclusive, NPC1 promoter act 1.3µM*, Rab9 prom act 0.89µM* and FLuc modulator inconclusive.
Clc1cccc(N2CCN(c3nc4ccccc4c4nc(-c5ccccc5)nn34)CC2)c1 was read as SMN2 splice enh -6% and FLuc modulator 0%.
Screening O=C(c1cnccn1)N1CCC[C@@]2(CCN(c3cccc(-c4ccccc4)c3)C2)C1 returned KinaseGlo FLuc 2% and SMN2 splice enh -15%.
`Cc1c(C(=O)N2CCc3ccccc32)oc2ccccc12` gave KinaseGlo FLuc -13%, ELG1 genotoxic 3.7µM*, NPC1 promoter act inconclusive, SMN2 splice enh 3.5µM*, Rab9 prom act 3.5µM* and FLuc modulator 0.95µM*.
CN(C)S(=O)(=O)c1cc(NC(=O)COC(=O)/C=C/c2ccco2)ccc1Cl was read as ELG1 genotoxic 4%, NPC1 promoter act -1%, Rab9 prom act -2% and FLuc modulator inconclusive.
Screening O=C(COc1ccc(F)cc1)Nc1ccccc1C(=O)OCc1cc(=O)n2nc(C3CC3)sc2n1 returned FLuc modulator 4%.
Screening O=C(/C=C/c1ccco1)NC(=S)Nc1ccccc1N1CCCC1 returned KinaseGlo FLuc 1%, ELG1 genotoxic -7%, NPC1 promoter act 5%, SMN2 splice enh -19%, Rab9 prom act 14% and FLuc modulator 3%.
For CCCC(=O)OC1=CN(Cc2ccccc2)S(=O)(=O)c2ccccc21 the results were FLuc modulator 0%.
Screening CC(C)(C)OC(=O)N/N=C\c1ccc(OC(=O)c2ccco2)cc1 returned KinaseGlo FLuc 2%, ELG1 genotoxic inconclusive, NPC1 promoter act inconclusive, SMN2 splice enh inconclusive, Rab9 prom act 4µM* and FLuc modulator 2%.
For CCCN1C(=O)c2ccc(C(=O)Nc3nccs3)cc2C1=O the results were KinaseGlo FLuc 0%, ELG1 genotoxic 5%, NPC1 promoter act -2%, SMN2 splice enh -16%, Rab9 prom act -5% and FLuc modulator inconclusive.
COC(=O)[C@H](COC(C)(C)C)NC(=O)O[C@@H]1C(=O)c2ccc(OC)cc2O[C@H]1c1cccc(C(F)(F)F)c1 was read as KinaseGlo FLuc 1% and SMN2 splice enh -1%.
For CC(=O)c1cc2c(cc1NC(=O)c1cnn(-c3ccc(C)cc3)c1-n1cccc1)OCO2 the results were FLuc modulator -5%.
For CC1=NN(C(N)=S)C(=O)C1N=Nc1ccc(S(N)(=O)=O)cc1 (configuration not stated) the results were ELG1 genotoxic -2%, NPC1 promoter act 6%, Rab9 prom act -3% and FLuc modulator 19µM*.
`CCc1ccc(-n2c(=O)c3cccnc3n2CC(=O)N(CC)c2cccc(C)c2)cc1` gave FLuc modulator 5%.
N#C/C(=C\c1ccc(Cl)cc1)c1nc2ncccc2[nH]1 was read as KinaseGlo FLuc 4%, ELG1 genotoxic 16%, NPC1 promoter act -2%, SMN2 splice enh 3%, Rab9 prom act 2% and FLuc modulator 3µM*.
For CCC(=O)Nc1cccc(NC(=S)NC(=O)c2cc3ccccc3o2)c1 the results were KinaseGlo FLuc -6%, ELG1 genotoxic 23µM*, NPC1 promoter act 1.1µM*, SMN2 splice enh 2.8µM*, Rab9 prom act 1.1µM* and FLuc modulator 0.6µM*.
For COc1ccc(-c2csc(-c3cccnc3)n2)cc1C the results were KinaseGlo FLuc -2%, ELG1 genotoxic inconclusive, NPC1 promoter act inconclusive, Rab9 prom act 2.8µM* and FLuc modulator 7.6µM*.
Screening CCOC(=O)C1CCCN(c2ncnc3c2cnn3-c2ccc(OC)cc2)C1 (configuration not stated) returned KinaseGlo FLuc -1%, ELG1 genotoxic 5.2µM*, NPC1 promoter act inconclusive, SMN2 splice enh 11µM*, Rab9 prom act inconclusive and FLuc modulator inconclusive.
C=CCOC(=O)COc1ccc2c(C)c(C)c(=O)oc2c1 was read as KinaseGlo FLuc 0%, ELG1 genotoxic 2%, NPC1 promoter act 0%, SMN2 splice enh 10%, Rab9 prom act -1% and FLuc modulator 19µM*.
`Cc1ccc(C(=O)N/N=C/c2ccc(OC(=O)c3ccccc3Cl)cc2)cn1` gave ELG1 genotoxic 2%, NPC1 promoter act 5%, Rab9 prom act 5% and FLuc modulator -9%.
`COC(=O)C1=C(C(=O)OC)[C@@H]2N(Cc3ccccc3)c3ccccc3[C@@]23C[C@@H](C(=O)OC)N(S(=O)(=O)c2ccc(C)cc2)C3=N1` gave KinaseGlo FLuc -8%[7.66 µM] and SMN2 splice enh -6%[9.22 µM].
For CCOc1cccc(/C=C2\NC(=S)N(c3ccccc3)C2=O)c1O the results were ELG1 genotoxic 12%, NPC1 promoter act 1%, Rab9 prom act inconclusive and FLuc modulator 5.4µM*.

Assay outcomes (PubChem BioAssay)
